Eight compounds from PubChem BioAssay (NCATS) can be followed below.

Experiment [1] concerns the target Lysosomal acid glucosylceramidase (Homo sapiens) (UniProt P04062). Briefly: Glucocerebrosidase-p2 (AID 348; in the data active = potency below about 10 µM; note: potency is the fitted concentration of half-maximal effect). To be noted: purified GBA, blue fluorogenic substrate, 40 min. The essentials:
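Normal human glucocerebrosidase (0.2 nM) with blue fluorogenic substrate (80 uM final) in citrate/phosphate pH 5.9 with 10mM sodium taurocholate, 0.01% tween-20; 40 min RT, NaOH/glycine stop; fluorescence Ex 365/Em 440; AC50 from a titration from 0.6 nM upwards.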

Experiment [2] is described as follows: AP1 Signaling Pathway (AID 357). Note: % is set by controls: 0 for no effect and ±100 for the full control effect. The following applies: ME-180 AP-1-bla reporter, EGF-induced, beta-lactamase ratio, 5 h; at 7.69 µM (top of the series) unless noted. The gist of the method: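 Read-out was the 460nm/530nm emission ratio (excitation 405nm) after CCF4 loading for 2.5 hours at room temperature. Cells carried an AP-1-driven beta-lactamase reporter, were stimulated with EC50 EGF plus compound for 5 hours, and AC50 values came from titrations.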

The nature of experiment [3]: Stat Signaling Pathway (AID 446).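 Note: ME-180 cervical cancer cells given 40 pM IL-6 alongside compound; SIE-controlled beta-lactamase reporter measured as 460/530 nm FRET emission ratio; % is set by controls: 0 for no effect and ±100 for the full control effect.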 To be noted: ME-180 (cervical carcinoma) SIE beta-lactamase reporter, IL-6 stimulated, 5 h; at 7.69 µM (top of the series) unless noted. The gist of the method: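 Compound effects on IL-6-induced STAT reporter activity were measured in ME-180 cells. After overnight culture, cells were co-treated with 40 pM IL-6 for 5 hrs before beta-lactamase substrate loading at room temperature.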

In experiment [4] the target is Glucocorticoid receptor (Homo sapiens) (UniProt P04150). Put plainly: GR-EFC Redistribution (AID 451; calls by dose curve; note: potency is the fitted concentration of half-maximal effect). The following applies: CHO-K1 GR-EFC translocation, beta-gal luminescence, 2 h. The essentials: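 CHO-K1 cells expressing nuclear EA and GR-ED fragments of b-gal; compounds titrated up to 46 uM final, 2 h at 37 C. GR nuclear translocation read as complemented b-gal luminescence after 1 h RT detection.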

The target of experiment [5] is Mitogen-activated protein kinase 10 (Mus musculus) (UniProt Q61831). Briefly: JNK3 AlphaScreen Assay (AID 530).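 Note: kinase came from lysate of stimulated human HepG2 cells; signal reports phosphorylation of biotinylated GST-cJun 1-79 at Ser73 with 10 µM ATP; % is set by controls: 0 for no effect and ±100 for the full control effect.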 To be noted: JNK3 lysate, c-Jun phosphorylation; series mostly up to 57.1 µM. The essentials:
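Activity was read by AlphaScreen after JNK3-containing HepG2 lysate (cytokine pre-activated) phosphorylated biotinylated GST-cJun with 10 uM ATP at room temperature. Phospho-Ser73 cJun antibody with Protein-A acceptor beads provided detection.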
A general note: Bead proximity is the source of the signal in Alpha formats.

The target of experiment [6] is 3',5'-cyclic-AMP phosphodiesterase 4B (Homo sapiens) (UniProt Q07343). Put plainly: qHTS Assay for Inhibitors of PDE-IV (AID 607; active = well fitted activation curve with a large enough effect in the main read-out, with a control signal flat, not every such curve was filed as active; note: % of control where 0% means no effect). To be noted: HEK293 ACTOne CNG channel cells, membrane potential fluorescence; series mostly up to 22.9 µM. The gist of the method: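 ACTOne HEK293 cells carry a modified cAMP-gated CNG channel and express endogenous PDE4; plated 1000 cells/well, compounds up to 22.9 uM final. Membrane-potential dye fluorescence (ex 535/em 590) was read; parental cells received 10 uM forskolin + 100 uM RO 20-1724.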
A general note: Quantitative high-throughput screening tests each substance at several concentrations.

Experiment [7] in a line: qHTS Assay for Lipid Storage Modulators (AID 1519; calls by dose curve). The following applies: Drosophila S3 cells, BODIPY lipid droplet/cell ratio, laser cytometry, cells loaded with oleic acid; for activity change, negative = inhibition: at 57.5 µM (top of the series). The essentials:
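Cells seeded at 5,000 per well were treated with compounds over a concentration series and loaded with oleic acid (400 uM, as added). Lipid droplet fluorescence (488 nm excitation, 500-530 nm channel) was read by laser-scanning cytometry and normalized to 20 uM Triacsin C.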

Experiment [8] can be described thus: Primary qHTS for small molecule stabilizers of the endoplasmic reticulum resident proteome: Secreted ER Calcium Modulated Protein (SERCaMP) assay (AID 1508630; active = well fitted curve in the direction sought with a large enough effect; an effect the other way counts as inactive or inconclusive; note: % is set by controls: 0 for no effect and ±100 for the full control effect). The following applies: SH-SY5Y GLuc-SERCaMP (Gaussia luciferase released on ER calcium loss) secretion, thapsigargin, luminescence; series mostly up to 38.4 µM. The gist of the method: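 The SH-SY5Y reporter protocol was run at 3 concentrations up to 38.3 uM (primary) or 11 concentrations (follow-up): 16 h compound, 100 nM thapsigargin for 4 h, then extracellular luciferase luminescence.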

Experiment [9] has as its target Cytochrome P450 3A4 (Homo sapiens) (UniProt P08684). Briefly: qHTS Assay for Activators of Cytochrome P450 3A4 (AID 885; active = well fitted curve in the direction sought with a large enough effect; an effect the other way counts as inactive or inconclusive; note: nearly all actives have a fitted effect of over 65% in size). The following applies: recombinant CYP3A4, Luciferin-PPXE luminescence, 60 min; series mostly up to 57.1 µM. The gist of the method:
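CYP3A4 activity: Luciferin-PPXE O-dealkylation, 25uM substrate, 200mM KPO4, RT throughout. Read-out is luciferase luminescence; higher values reflect activation.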

The mark [10] stands for this setting: measured here: cell count channel max response.
The mark [11] stands for this setting: measured here: lipid channel max response.

Records with an inconclusive call do not appear. Activity calls are given as the source filed them. Unless noted, calls come from the whole dose curve; as a rule, active = well fitted curve in either direction with a large enough effect (not every such curve was filed as active); inconclusive = small, poorly fitted or top-dose-only effect, or another doubt; inactive = flat fitted curve, though single readings scatter.

Lysosomal acid glucosylceramidase (Homo sapiens), sequence (P04062 whole entry, looked up): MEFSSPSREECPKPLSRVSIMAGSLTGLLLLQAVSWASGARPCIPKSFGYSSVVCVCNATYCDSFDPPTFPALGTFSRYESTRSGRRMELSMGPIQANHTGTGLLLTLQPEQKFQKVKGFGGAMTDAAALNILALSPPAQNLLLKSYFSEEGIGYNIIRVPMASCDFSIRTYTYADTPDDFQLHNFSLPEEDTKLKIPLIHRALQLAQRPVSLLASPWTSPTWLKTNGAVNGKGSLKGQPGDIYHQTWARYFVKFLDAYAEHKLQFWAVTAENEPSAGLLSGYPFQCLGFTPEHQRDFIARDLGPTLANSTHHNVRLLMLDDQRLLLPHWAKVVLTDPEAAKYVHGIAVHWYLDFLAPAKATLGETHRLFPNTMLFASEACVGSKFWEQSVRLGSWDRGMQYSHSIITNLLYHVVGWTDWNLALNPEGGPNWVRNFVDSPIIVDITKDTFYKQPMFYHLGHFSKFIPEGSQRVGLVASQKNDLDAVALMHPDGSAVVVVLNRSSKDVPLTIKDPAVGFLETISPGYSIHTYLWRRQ
Glucocorticoid receptor (Homo sapiens), sequence (P04150 whole entry, looked up, the tested form may be a part): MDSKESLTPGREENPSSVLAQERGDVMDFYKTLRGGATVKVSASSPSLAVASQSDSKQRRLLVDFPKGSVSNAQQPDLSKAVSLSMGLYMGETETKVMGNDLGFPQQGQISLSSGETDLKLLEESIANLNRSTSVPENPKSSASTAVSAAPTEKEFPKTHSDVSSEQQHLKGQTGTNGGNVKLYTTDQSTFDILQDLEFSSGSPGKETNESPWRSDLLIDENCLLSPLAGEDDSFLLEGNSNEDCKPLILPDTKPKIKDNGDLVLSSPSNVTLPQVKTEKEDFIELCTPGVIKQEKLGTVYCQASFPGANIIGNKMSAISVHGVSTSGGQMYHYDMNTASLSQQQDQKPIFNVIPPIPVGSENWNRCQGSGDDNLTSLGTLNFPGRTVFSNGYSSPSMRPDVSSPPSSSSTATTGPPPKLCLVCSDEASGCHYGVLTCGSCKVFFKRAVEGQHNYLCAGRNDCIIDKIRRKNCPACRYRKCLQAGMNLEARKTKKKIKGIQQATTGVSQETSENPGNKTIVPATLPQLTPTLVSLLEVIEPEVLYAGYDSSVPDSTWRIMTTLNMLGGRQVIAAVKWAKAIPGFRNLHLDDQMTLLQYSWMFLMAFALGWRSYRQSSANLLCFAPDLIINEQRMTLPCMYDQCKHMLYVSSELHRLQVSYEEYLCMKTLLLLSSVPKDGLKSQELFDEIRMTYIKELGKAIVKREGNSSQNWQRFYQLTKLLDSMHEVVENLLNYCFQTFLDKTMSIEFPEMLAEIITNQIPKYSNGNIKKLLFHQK
3',5'-cyclic-AMP phosphodiesterase 4B (Homo sapiens), sequence (Q07343 whole entry, looked up): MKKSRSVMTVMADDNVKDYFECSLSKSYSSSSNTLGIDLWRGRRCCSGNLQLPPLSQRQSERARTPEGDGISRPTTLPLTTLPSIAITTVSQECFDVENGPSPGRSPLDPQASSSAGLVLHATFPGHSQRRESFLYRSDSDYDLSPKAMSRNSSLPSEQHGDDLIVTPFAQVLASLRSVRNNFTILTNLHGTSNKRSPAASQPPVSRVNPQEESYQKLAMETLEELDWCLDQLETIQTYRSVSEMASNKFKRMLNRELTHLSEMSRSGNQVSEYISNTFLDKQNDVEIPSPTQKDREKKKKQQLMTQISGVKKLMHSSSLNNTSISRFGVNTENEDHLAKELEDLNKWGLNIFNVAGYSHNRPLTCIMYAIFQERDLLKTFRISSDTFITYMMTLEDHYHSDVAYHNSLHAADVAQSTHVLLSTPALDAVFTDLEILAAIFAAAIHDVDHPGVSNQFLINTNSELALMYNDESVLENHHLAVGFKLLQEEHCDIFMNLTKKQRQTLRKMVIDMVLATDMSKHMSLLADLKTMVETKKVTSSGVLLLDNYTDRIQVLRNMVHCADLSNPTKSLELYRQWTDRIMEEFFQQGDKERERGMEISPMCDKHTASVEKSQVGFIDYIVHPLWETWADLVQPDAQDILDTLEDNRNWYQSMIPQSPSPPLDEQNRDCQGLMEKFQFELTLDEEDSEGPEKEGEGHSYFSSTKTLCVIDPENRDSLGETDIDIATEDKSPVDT
Cytochrome P450 3A4 (Homo sapiens), sequence (P08684 whole entry, looked up): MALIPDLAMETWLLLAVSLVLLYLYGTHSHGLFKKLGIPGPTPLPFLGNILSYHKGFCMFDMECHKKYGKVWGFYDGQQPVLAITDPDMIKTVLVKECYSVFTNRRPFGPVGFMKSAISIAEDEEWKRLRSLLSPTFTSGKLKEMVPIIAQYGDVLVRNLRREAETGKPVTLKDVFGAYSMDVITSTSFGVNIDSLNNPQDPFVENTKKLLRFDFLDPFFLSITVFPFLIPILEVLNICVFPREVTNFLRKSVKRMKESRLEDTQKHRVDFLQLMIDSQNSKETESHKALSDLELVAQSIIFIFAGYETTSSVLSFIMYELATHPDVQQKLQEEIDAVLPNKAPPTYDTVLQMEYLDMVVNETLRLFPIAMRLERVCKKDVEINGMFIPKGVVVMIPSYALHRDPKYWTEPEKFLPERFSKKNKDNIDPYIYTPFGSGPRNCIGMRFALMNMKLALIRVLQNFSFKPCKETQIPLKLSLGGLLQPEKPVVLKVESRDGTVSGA

Regarding `COc1ccccc1CN1CC2(CCN(C(=O)c3cccc(F)c3)CC2)C1`, the Potency in experiment [1] is > 11.4 µM (inactive); in [4], > 46 µM (inactive). The values for the activity change, negative = inhibition in experiment [2] and in experiment [7] were -3.72% (inactive) and 3.26% (inactive), respectively. For the same compound, the activity, negative = inhibition in experiment [3] is 0.108% (inactive). In addition, the Potency entry in experiment [5] and in [6] was “inactive” each time. The values for the max response in experiment [7] (setting [10]) and in [7] (setting [11]) were 8.06% and 13.5%, respectively. The result in experiment [8] was inactive.
Regarding `CN1CC[C@@]2(CCCN(S(=O)(=O)c3ccccc3)C2)C1`, the Potency in experiment [1] is > 11.4 µM (inactive); in experiment [4] it was > 46 µM (inactive). For the same compound, the activity change, negative = inhibition is -25.8% (inactive) in experiment [2] and 5.6% (inactive) in experiment [7]. For the same compound, in experiment [3], the activity, negative = inhibition was 3.36% (inactive). The Potency result in experiment [5] and in experiment [6] was “inactive” throughout. For the same compound, the max response in experiment [7] (setting [10]) was 6.91%; in experiment [7] (setting [11]), 16.3%. In addition, in experiment [8], the result was inactive.
Consider `N#Cc1ccc(CN2CC3(CCN(C(=O)c4ccco4)CC3)C2)cc1`, for which the Potency in experiment [1] is > 11.4 µM (inactive); in experiment [4], > 46 µM (inactive). The activity change, negative = inhibition in [2] is -7.09% (inactive); in [7] it was 4.77% (inactive). For the same compound, the activity, negative = inhibition in experiment [3] is 4.26% (inactive). In addition, the Potency entry in experiment [5] and in [6] was “inactive” in each case. Besides, the max response in experiment [7] (setting [10]) turned out to be 18.6%; in [7] (setting [11]), 23.7%. In addition, in experiment [8], the result was inactive.
With `COc1ccccc1CN1CCC2(CC1)CCN(C(=O)c1csnn1)CC2`, the Potency is > 11.4 µM (inactive) in experiment [1] and > 46 µM (inactive) in experiment [4]. In addition, the activity change, negative = inhibition in [2] was 0.316% (inactive); in [7], 5.71% (inactive). For the same compound, the activity, negative = inhibition in experiment [3] is -5.49% (inactive). The Potency entry in experiment [5], in experiment [6] and in experiment [9] was “inactive” throughout. The max response in [7] (setting [10]) is 16.4%; in experiment [7] (setting [11]) it was 24.4%. Also, in [8], the result was inactive.
With `COC(=O)N1CCC2(CCN(Cc3ccccc3)CC2)CC1`, the results for the Potency in experiment [1] and in experiment [4] were > 11.4 µM (inactive) and > 46 µM (inactive), respectively. The activity change, negative = inhibition in experiment [2] is -5.32% (inactive); in experiment [7], 2.47% (inactive). Moreover, the activity, negative = inhibition in experiment [3] is -1.16% (inactive). In addition, the Potency result in experiment [5] and in experiment [6] was “inactive” in each case. In addition, the max response is -0.656% in experiment [7] (setting [10]) and 4.63% in experiment [7] (setting [11]). The result in [8] was inactive.
As for `O=C(c1cccc(F)c1)N1CCC2(CC1)CN(c1ccccn1)C2`, the values for the Potency in experiment [1] and in experiment [4] were > 11.4 µM (inactive) and > 46 µM (inactive), respectively. Moreover, the activity change, negative = inhibition in [2] was 6.77% (inactive); in [7], 6.42% (inactive). Moreover, the activity, negative = inhibition in [3] is -12.3% (inactive). Also, the Potency result in [6] is “inactive”. Moreover, the max response in [7] (setting [10]) came out at 17.7%; in experiment [7] (setting [11]), 16%. In experiment [8], the outcome was inactive.
As to `COCC(=O)N1CCC2(CCCN(C(c3ccccc3)c3ccccc3)C2)CC1`, the Potency in [1] was > 11.4 µM (inactive); in experiment [4], > 46 µM (inactive). Besides, the activity change, negative = inhibition was -6.37% (inactive) in experiment [2] and -0.272% (inactive) in [7]. Further, the activity, negative = inhibition in [3] is 16.7% (inactive). Moreover, the Potency entry in experiment [5] and in experiment [6] was “inactive” in each case. The max response in experiment [7] (setting [10]) came out at 15.7%; in experiment [7] (setting [11]), 20.6%. The outcome in experiment [8] was inactive.
As to `O=S(=O)(c1ccccc1)N1CCC2(CC1)CN(c1ccncc1)C2`, the Potency in [1] is > 11.4 µM (inactive); in experiment [4], > 46 µM (inactive). Moreover, the values for the activity change, negative = inhibition in experiment [2] and in [7] were 0.671% (inactive) and 2% (inactive), respectively. The activity, negative = inhibition in [3] was 0.614% (inactive). The Potency entry in experiment [5], in experiment [6] and in experiment [9] was “inactive” each time. Moreover, the max response in experiment [7] (setting [10]) is 0.397%; in experiment [7] (setting [11]) it was -0.685%. The outcome in [8] was inactive.
